± gives the standard deviation of the averaged measurements.
System: E. coli TESEC Mtb Alr
Experiment: growth (OD600 after 10 h); higher = more growth (less inhibition)
Conditions: compound 0.1 mM
Procedure: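 TESEC Mtb Alr E. coli, or the Alr+ wild-type control, in 384-well plates with Prestwick library compounds at 0.1 mM and 1% DMSO, across arabinose induction levels of 1E3 to 1E7 nM. Growth is read as OD600 after 10 h at 37 °C in triplicate biological replicates.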

[1] = arabinose 1000 nM, raw OD600 reference: median of DMSO wells 0.294, cell-free background 0.041
[2] = arabinose 10000 nM, raw OD600 reference: median of DMSO wells 0.264, cell-free background 0.041
[3] = arabinose 100000 nM, raw OD600 reference: median of DMSO wells 0.201, cell-free background 0.041
[4] = arabinose 1000000 nM, raw OD600 reference: median of DMSO wells 0.193, cell-free background 0.041
[5] = arabinose 10000000 nM, raw OD600 reference: median of DMSO wells 0.146, cell-free background 0.041

Q: With `CO[C@H]1/C=C/O[C@@]2(C)Oc3c(C)c(O)c4c(O)c(c(/C=N/N5CCN(C6CCCC6)CC5)c(O)c4c3C2=O)NC(=O)/C(C)=C\C=C\[C@H](C)[C@H](O)[C@@H](C)[C@@H](O)[C@@H](C)[C@H](OC(C)=O)[C@@H]1C` [Rifapentine] as the compound, how does the growth [1] read?
A: Its growth is 0.0468 ± 0.0029.

Q: What about the growth [2] of the same compound?
A: The growth was 0.04193 ± 0.00032.

Q: What about the growth [3] of the same compound?
A: Its growth is 0.042 ± 0.00082.

Q: And the growth [4]?
A: The growth was 0.0431 ± 0.0013.

Q: What about the growth [5] of the same compound?
A: Its growth is 0.04243 ± 0.00025.

Q: Which growth [1] does the source give for `CCCCCN(C)CCC(O)(P(=O)(O)O)P(=O)(O)O` [Ibandronate sodium] here?
A: The growth was 0.287 ± 0.01.

Q: What about the growth [2] of the same compound?
A: The growth was 0.25 ± 0.0058.

Q: What about the growth [3] of the same compound?
A: The growth was 0.196 ± 0.011.

Q: What about the growth [4] of the same compound?
A: The growth was 0.182 ± 0.0036.

Q: And the growth [5]?
A: The growth was 0.131 ± 0.0067.

Q: What does the source list for `CCN1CCN(C(=O)N[C@@H](C(=O)N[C@@H]2C(=O)N3C(C(=O)O)=C(CSc4nnnn4C)CS[C@H]23)c2ccc(O)cc2)C(=O)C1=O` [Cefoperazone dihydrate]?
A: growth [1]: 0.321 ± 0.0082; growth [2]: 0.221 ± 0.0032; growth [3]: 0.3 ± 0.0043; growth [4]: 0.182 ± 0.0037; growth [5]: 0.1843 ± 0.0004

Q: How did the growth [1] turn out when `O=C1[C@H](CC[C@H](O)c2ccc(F)cc2)[C@@H](c2ccc(O)cc2)N1c1ccc(F)cc1` [Ezetimibe] was run?
A: The growth was 0.0482 ± 0.0028.

Q: What about the growth [2] of the same compound?
A: Its growth is 0.046 ± 0.00091.

Q: And the growth [3]?
A: Its growth is 0.0462 ± 0.0037.

Q: What about the growth [4] of the same compound?
A: Its growth is 0.0477 ± 0.004.

Q: What about the growth [5] of the same compound?
A: Its growth is 0.0501 ± 0.0032.

Q: How did the growth [1] turn out when `CNC(=C[N+](=O)[O-])NCCSCc1csc(CN(C)C)n1` [Nizatidine] was run?
A: The growth was 0.301 ± 0.018.

Q: And the growth [2]?
A: The growth was 0.274 ± 0.0044.

Q: And the growth [3]?
A: Its growth is 0.21 ± 0.015.

Q: What about the growth [4] of the same compound?
A: The growth was 0.189 ± 0.0052.

Q: And the growth [5]?
A: The growth was 0.14 ± 0.0024.

Q: With `O=c1[nH]c(=O)n([C@H]2C[C@H](O)[C@@H](CO)O2)cc1F` [Floxuridine] as the compound, how does the growth [1] read?
A: The growth was 0.0615 ± 0.0068.

Q: What about the growth [2] of the same compound?
A: The growth was 0.04377 ± 0.00025.

Q: What about the growth [3] of the same compound?
A: Its growth is 0.052 ± 0.0014.

Q: And the growth [4]?
A: The growth was 0.0434 ± 0.0004.

Q: And the growth [5]?
A: Its growth is 0.05017 ± 0.0005.

Q: `Nc1nc(N)c2nc(-c3ccccc3)c(N)nc2n1` [Triamterene] was tested. Which growth [1] did it give?
A: The growth was 0.146 ± 0.012.

Q: And the growth [2]?
A: The growth was 0.12 ± 0.0045.

Q: What about the growth [3] of the same compound?
A: The growth was 0.138 ± 0.0069.

Q: And the growth [4]?
A: The growth was 0.0711 ± 0.0011.

Q: What about the growth [5] of the same compound?
A: Its growth is 0.119 ± 0.0058.

Q: With `Nc1ccc(S(=O)(=O)NC(=O)c2ccccc2)cc1` [Sulfabenzamide] as the compound, how does the growth [1] read?
A: Its growth is 0.321 ± 0.023.

Q: What about the growth [2] of the same compound?
A: The growth was 0.254 ± 0.005.

Q: What about the growth [3] of the same compound?
A: The growth was 0.221 ± 0.022.

Q: And the growth [4]?
A: The growth was 0.172 ± 0.0025.

Q: What about the growth [5] of the same compound?
A: Its growth is 0.156 ± 0.0061.

Reference: the supplement of paper PMC9262897, “Low-cost anti-mycobacterial drug discovery using engineered E. coli” (Nature Communications, 2022)
